Screening data: PubChem BioAssay, National Center for Advancing Translational Sciences (NCATS)
KB-3-1 tox: kills parental KB-3-1 adenocarcinoma cells; KB-3-1 viability, CellTiter-Glo ATP luminescence, 72 h; Potency, µM (top dose mostly 46.1 µM), most hits filed as cytotoxic; 400,000 tested, 1.4% active; AID 1347075; note: % is set by controls: 0 for no effect and ±100 for the full control effect; nearly all actives have a fitted effect of over 60% in size
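Cells are dispensed, compounds pinned in, plates held at 37 °C for 72 h, then CellTiter-Glo is added and luminescence read after 10 minutes. Cell line: parental KB-3-1 in phenol-red-free DMEM, 10% FBS.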
HT1080 IDH1KD tx: kills HT-1080 cells with IDH1 knockdown; Potency, µM (highest dose often 46.1 µM), for the others: at the top dose activity, negative = toxicity, usual class: cytotoxic; HT-1080 IDH1 knockdown viability, ATP luminescence, 48 h; 360,000 tested, 2% active; AID 686971;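 note: 0% = DMSO wells and -100% = cell-free medium wells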
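Luminescent ATP read-out (CellTiter-Glo, 10 min at room temperature) after 48 h compound exposure at 37 °C gave viability of IDH1-knockdown HT-1080 cells. Activity was normalised to DMSO and cell-free wells, then fitted as concentration-response curves.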
HT1080-NT tox: kills 2HG-producing HT-1080-NT fibrosarcoma cells; HT-1080-NT fibrosarcoma viability, CellTiter-Glo ATP luminescence, 48 h; Potency, µM (series often up to 46.1 µM), inactives show at the highest dose activity, negative = less viability, actives largely listed as cytotoxic; 360,000 tested, 1.6% active; AID 686970;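 note: NT is the 2HG producing partner of a matched IDH1 knockdown line; 0% = DMSO-treated cells and -100% = media-only wells without cells; nearly all actives have a fitted effect of over 55% in size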
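Viability of the 2HG-overproducing fibrosarcoma line after 48 hours of compound exposure at 37 degrees C was determined by luminescence with CellTiter-Glo, and concentration-effect curves were then fitted and categorized.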
KB-V1 cytotox: kills drug-selected multidrug resistant KB-V1 cells; KB-V1 MDR cells viability, CellTiter-Glo, 72 h; Potency, µM (titrated, usually from 46.1 µM), actives largely listed as cytotoxic; 400,000 tested, 3.4% active; AID 1347076; note: % is set by controls: 0 for no effect and ±100 for the full control effect; nearly all actives have a fitted effect of over 60% in size
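Following 72 h at 37 degrees C with compound, KB-V1 cell viability was read by CellTiter-Glo luminescence, medium being phenol-red-free DMEM plus 10% FBS; concentration-response parameters came from normalized, curve-fitted qHTS data.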
S2 tox: viability counter-screen for ATXN expression inhibitors. S2 cells (HEK-293 line with an ATXN2-luciferase reporter) viability, CellTiter-Fluor protease fluorescence, 24 h. Potency, µM (titrated, usually from 56.7 µM), most hits filed as cytotoxic. 400,000 tested, 0.49% active. AID 651635; note: nearly all actives have a fitted effect of over 40% in size
ATXN2 expr inh: reduces ATXN2 reporter expression in HEK-293 cells | HEK-293 ATXN2-luciferase reporter, luminescence, 24 h | Potency, µM (series often up to 57 µM), for inactives: at the highest dose activity change, negative = inhibition, usual class: inhibitors | 360,000 tested, 0.72% active | AID 1745845; note: % is set by controls: 0 for no effect and ±100 for the full control effect; nearly all actives have a fitted effect of over 55% in size
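qHTS (up to 57 uM final) was run with 24 h compound exposure of reporter cells at 37 °C. Each well was multiplexed: SteadyGlo luminescence measured ATXN2-luciferase expression after a fluorogenic Gly-Phe-AFC viability readout (25 uM final).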
* marks the source's active call; other numbers are inactive results; i = inactive; ? = inconclusive; nt = no result shown; [ ] = dose if it differs, or a comment. Only some compounds are listed: those with a hit (about 6.2% of all), similar ones and a draw of the others. Calls come from the whole dose curve; as a rule, active = well fitted curve in the direction sought with a large enough effect; inconclusive = small, poorly fitted or top-dose-only effect, or another doubt; inactive = no such curve, though single readings can be large; an effect the other way counts as inactive or inconclusive. Potency is the fitted concentration of half-maximal effect.

SMILES	KB-3-1 tox	HT1080 IDH1KD tx	HT1080-NT tox	KB-V1 cytotox	S2 tox	ATXN2 expr inh
COCCNc1nc(NCc2ccccc2)nc2ccsc12	i	0.0%	-29.0%	?	i	-7.7%
Cc1cc(=O)[nH]c(N/N=C/c2cccc(Br)c2)n1	i	0.3%	0.4%	i	i	28.5%
COc1ccc(S(=O)(=O)N2CCN(C(=O)c3c(C)nn(-c4ccccc4)c3Cl)CC2)cc1	i	-6.7%	-5.4%	?	i	-14.5%
Cc1cc(C)cc(C(=O)N(c2ccccn2)C(C)c2ccco2)c1 (configuration not stated)	i	1.3%	6.1%	13µM*	i	-9.1%
O=C(c1cccnc1)N1CCN(S(=O)(=O)c2ccc3ccccc3c2)CC1	16.4µM*	-0.1%	-1.3%	18.4µM*	i	-0.6%
COc1cc2c(NC3CCN(C)CC3)nc(N3CCCN(C)CC3)nc2cc1OCC1CCCCN1 (configuration not stated)	?	nt	nt	i	nt	nt
Cc1ccc(N/N=C(/Sc2nnnn2-c2ccccc2)C(=O)c2ccccc2)cc1	i	-4.1%	-0.5%	20.6µM*	i	-8.8%
Cc1cc(OC(C)C)nc(NCc2ccccc2)n1	11.6µM*	?	?	i	?	-19.2%
CC1CC(C)CN(CCCNC(=O)CN2C(=O)CSc3ccc(S(=O)(=O)N4CCOCC4)cc32)C1 (configuration not stated)	i	9.9%	9.0%	?	i	6.0%
COc1ccc(C(=O)NCCS(=O)(=O)NCc2ccc3c(c2)OCO3)cc1	i	8.1%	3.3%	i	?	4.2%
O=Nc1c(O)n(Cc2cccc(Cl)c2)c2ccccc12	i	18.4µM*	14.6µM*	i	?	-2.3%
COC(=O)c1cc(=O)n(CCc2ccccc2F)c(=Nc2ccc(F)c(Cl)c2)s1	?	18.4µM*	20.6µM*	i	nt	26.7µM*
CN(CC(=O)NCc1ccccc1)CC(=O)Nc1ccc(Cl)c(C(F)(F)F)c1	i	-5.1%	-13.5%	?	i	-30.3%
Cn1c(C(=O)N2CCN(c3ccc(Cl)cc3)CC2)cc2c(=O)[nH]c3ccccc3c21	i	-4.3%	-7.6%	i	i	-20.2%
O=C(Nc1ccc2oc(-c3ccncc3)nc2c1)c1ccc([N+](=O)[O-])o1	?	16.4µM*	6.51µM*	i	?	1.8%
CC1CCN(C(=O)CN2CCSc3ccc(S(=O)(=O)N(C)C)cc32)CC1	i	nt	nt	?	?	-2.9%
Nc1nc(N)c2cc(Sc3ccc4ccccc4c3)ccc2n1	20.6µM*	5.8µM*	8.2µM*	i	?	?
CN1CCN(c2nc(Nc3ccc(F)cc3)nc(Nc3ccc(F)cc3)n2)CC1	i	?	?	i	?	25.1µM*
CCc1cccc(CC)c1NC(=O)C1CN(S(=O)(=O)c2ccccc2)CCN1S(=O)(=O)c1ccccc1 (configuration not stated)	i	17.4%	5.7%	i	?	2.7%
CCOc1ccc(C(=O)NCc2ccncc2)cc1OCC	i	13.9%	10.0%	i	?	-1.5%
O=C(CCCN1C(=O)/C(=C\c2ccccc2)SC1=S)Nc1ccc(C(=O)O)cc1	i	-4.5%	-6.9%	?	i	5.1%
O=C(NCCc1ccc2c(c1)OCCO2)c1cc(S(=O)(=O)N2CCCC2)ccc1Br	?	-1.1%	5.7%	20.6µM*	i	1.8%
c1ccc(C2C3=C(Nc4ncnn42)c2ccccc2CCC3)cc1 (configuration not stated)	i	-26.1%	-3.9%	18.4µM*	i	0.2%
CCOC(=O)/C=c1\s/c(=C\c2c(OC)ccc3ccccc23)c(=O)n1CC(=O)NCC1CCCO1 (configuration not stated)	4.61µM*	7.94µM*	10µM*	2.31µM*	i	-7.0%
Nc1sc(-c2ccccc2)cc1C(=O)N1CCNCC1	i	3.4%	3.2%	i	nt	nt
SMILES	KB-3-1 tox	HT1080 IDH1KD tx	HT1080-NT tox	KB-V1 cytotox	S2 tox	ATXN2 expr inh
CCCCC(=O)N(C)c1c(C)nc2ccc(C(=O)N3CCCCC3)cn12	i	?	5.2%	i	i	4.7%
CC(C)(C)OC(=O)N1CCC(c2c(C(=O)NCc3ccco3)cnn2-c2ccccc2)CC1	i	nt	nt	i	nt	nt
COc1ccc(C)cc1N1C(=N)/C(=C2/Nc3ccccc3S2)C(c2ccccc2)C1=O (configuration not stated)	?	-11.4%	-13.5%	20.6µM*	i	2.6%
COc1ccccc1NC(=O)N(CCN1CCOCC1)Cc1cc2cc(C)cc(C)c2[nH]c1=O	i	-11.0%	-3.9%	i	i	-31.7%
COC(=O)c1sc(N2C(=O)c3oc4ccc(C)cc4c(=O)c3C2c2ccc(OC)cc2)nc1C (configuration not stated)	i	nt	nt	i	i	7.6%
COc1ccccc1Cn1c(C)c(C(=O)NCc2ccc(C#N)cc2)sc1=O	i	-27.8%	-27.2%	16.4µM*	i	-21.5%
Cc1oc(-c2ccc(C(=O)NCCC(C)C)cc2)nc1CN1CCc2ccccc21	7.31µM*	nt	nt	?	?	-32.9%
COc1ccc(-c2nc3ccccc3n3c(-c4ccc(OC)cc4)c4c(=O)n(C)c(=O)n(C)c4c23)cc1	i	nt	nt	i	i	7.4%
CC(=O)Nc1ccc(C(=O)N2CCCC(c3cc(C(=O)Nc4ccccc4Cl)no3)C2)cc1 (configuration not stated)	i	17.6%	?	i	i	-22.8%
Cc1ccc(CN2C(=O)c3ccccc3Sc3ccc(C(=O)NCCN4CCOCC4)cc32)cc1	?	9.2µM*	11.6µM*	?	i	-36.9%
CC(C)C(NS(C)(=O)=O)c1nnc2n1CCN(Cc1ccnc3ccccc13)CC2 (configuration not stated)	nt	nt	nt	nt	i	nt
Cc1ccc(-n2ncc(C(=O)NCc3ccc4c(c3)OCO4)c2C2CCN(C(=O)OC(C)(C)C)CC2)c(C)c1	i	nt	nt	i	?	?
CC(=O)c1cccc(NS(=O)(=O)c2ccc(-c3cnc(C4CC4)o3)cc2)c1	?	?	20.6µM*	?	?	nt
COc1cc(-c2nnc(-c3cccs3)o2)cc(OC)c1OC	i	9.2%	17.2%	?	i	14.9%
CCC(=O)N1CCN(c2c(Cl)cccc2[N+](=O)[O-])CC1	?	0.4%	2.0%	?	i	2.8%
